Measurements from PubChem BioAssay.
Active and inactive are the calls of the source.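 How the source made its calls, unless noted: active means fluorescence slope higher than the sample average by over 3 SD (cut at about -0.22 in these data, passing the limit was not always enough); inactive means the rest.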

Tests used:
[1] = inhibitors of TNFa-induced NFkB p65 translocation, primary screen, imaging, HUVEC, MLSMR starter and 10KST1 sets (AID 438;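 active means inhibition above 20% together with a positive visual image hit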;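 further: compound added about 3h40 before a 20 min TNFalpha stimulation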;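 on inhibition: signal is the nuclear over cytoplasmic p65 intensity ratio per well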); conditions: HUVEC TNFa-induced p65 nuclear translocation; cell count: measured here: nuclei count (cytotoxicity indicator), at 2.08 µM; inhibition: at 2 µM, stronger effect = higher value, 0% TNFa-plus-vehicle, 100% no-TNFa wells
[2] = reduction of polyQ htt aggregates in cells – imaging, exon1htt(103Q)mCFP cells, high-content imaging, primary screen (AID 483;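 active means visual image review flags a hit and inhibition of aggregation exceeds 20%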;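 further: compound exposure lasted 3 days before fixation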;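 on nuclei count: percent of the per-plate median nuclei count of sample wells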); conditions: exon1htt(103Q)mCFP cell line, aggregate imaging, at 2 µM; inhibition of aggregation: stronger effect = higher value; nuclei count: measured here: cell count, toxicity
[3] = endothelial E-selectin expression blockers – imaging, HUVEC, immunofluorescence, MLSMR starter and 10KST1 sets, primary screen (AID 487;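 active means visually confirmed hit in the image check and inhibition above 20%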;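 on inhibition: signal is fraction of cell area covered by stained E-selectin grains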;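 on nuclei count: 100% = median nuclei count of all wells on the same plate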); conditions: HUVEC TNFalpha-induced E-selectin immunofluorescence imaging, at 2 µM; inhibition: stronger effect = higher value; nuclei count: measured here: cell number, toxicity
[4] = biological target: Voltage-gated potassium channel subunit beta-2 (Rattus norvegicus) (UniProt P62483); assay: inhibitors of rat Kvbeta2 reductase activity – biochemical, NADPH fluorescence, primary screen (AID 622); conditions: recombinant KvBeta, 4-cyanobenzaldehyde reduction, at 10 µM, stronger effect = higher value;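 further: slope of raw intensity against log time taken from 70 to 1610 s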
Chain of Voltage-gated potassium channel subunit beta-2 (Rattus norvegicus) (P62483 whole entry, looked up): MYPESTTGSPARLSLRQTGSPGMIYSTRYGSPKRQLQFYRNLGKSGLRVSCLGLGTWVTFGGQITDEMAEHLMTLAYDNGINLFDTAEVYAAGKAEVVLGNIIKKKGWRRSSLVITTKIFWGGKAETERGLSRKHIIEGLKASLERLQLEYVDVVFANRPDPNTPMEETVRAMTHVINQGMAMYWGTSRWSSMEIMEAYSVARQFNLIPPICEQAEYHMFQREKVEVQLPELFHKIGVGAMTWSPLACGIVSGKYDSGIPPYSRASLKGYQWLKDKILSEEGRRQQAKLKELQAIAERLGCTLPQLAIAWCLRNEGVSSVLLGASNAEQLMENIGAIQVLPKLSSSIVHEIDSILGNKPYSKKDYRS

[5] = biological target: Voltage-gated potassium channel subunit beta-2 (Rattus norvegicus) (UniProt P62483); assay: enhancers of rat Kvbeta2 NADPH turnover – biochemical, NADPH fluorescence, primary screen (AID 623;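 active means NADPH fluorescence slope more negative than the mean of all samples by about 3 SD, 99.7% confidence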;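 further: fluorescence intensity change per second fitted from 20 to 320 s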); conditions: Recombinant KvBeta, NADPH fluorescence decrease slope, 10 min; at 10 µM; stronger effect = lower value
[6] = biological target: Alpha-2C adrenergic receptor (Homo sapiens) (UniProt P18825); assay: compounds altering alpha2C-coupled GIRK flux – cell-based, HEK293 alpha2C/GIRK1/2, thallium flux, primary screen (AID 624;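 active means fluorescence slope after compound addition differing from the mean of all screened samples at 99.7% confidence, in either direction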;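 further: slope of fluorescence ratio to pre-addition baseline per second over 15 to 24 s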); conditions: thallium flux BTC fluorescence, at 10 µM, actives lie on both sides
Chain of Alpha-2C adrenergic receptor (Homo sapiens) (P18825 whole entry, looked up): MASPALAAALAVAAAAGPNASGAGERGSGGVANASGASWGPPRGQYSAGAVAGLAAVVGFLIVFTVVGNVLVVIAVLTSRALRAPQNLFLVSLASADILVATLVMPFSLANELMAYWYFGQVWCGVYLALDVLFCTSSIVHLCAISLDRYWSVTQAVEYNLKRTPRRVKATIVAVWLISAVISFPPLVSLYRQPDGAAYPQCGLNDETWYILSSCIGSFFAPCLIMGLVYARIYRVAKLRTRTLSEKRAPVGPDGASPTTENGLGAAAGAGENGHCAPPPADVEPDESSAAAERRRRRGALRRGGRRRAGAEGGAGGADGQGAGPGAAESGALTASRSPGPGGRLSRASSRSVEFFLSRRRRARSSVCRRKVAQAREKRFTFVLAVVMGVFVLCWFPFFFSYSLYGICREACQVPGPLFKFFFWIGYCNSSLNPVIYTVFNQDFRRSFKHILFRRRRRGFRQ

[7] = blockers of RIG-like receptor reporter activation – cell-based, Sendai virus stimulus, luciferase, 10K MLSCN set, TLR/RLR signaling modifier project, primary screen (AID 602276;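 active means inhibition at or above 50% at 10 µM; inactive means inhibition below 50%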;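 further: firefly luciferase from ISG56 promoter only with Renilla not read in this screen; 0% = Sendai virus plus DMSO and 100% = medium plus DMSO without virus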); conditions: HEK293 RL24 IRF3 luciferase reporter, at 10 µM, stronger effect = higher value
[8] = TLR3 IRF3 reporter activation blockers – cell-based, poly I:C stimulus, luciferase, 10K MLSCN set, primary screen (AID 602277;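 active means inhibition of the reporter signal at or above 50%; inactive means inhibition below 50%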); conditions: HEK293-TLR3 RL24 IRF3 luciferase reporter, at 10 µM, stronger effect = higher value

SMILES | cell count [1] | inhibition [1] | inhibition of aggregation [2] | nuclei count [2] | inhibition [3] | nuclei count [3] | fluorescence slope [4] | NADPH fluorescence slope [5] | slope [6] | inhibition [7] | inhibition [8]
Fc1ccccc1C(c1nnnn1Cc1ccc2c(c1)OCO2)N1CCN(Cc2ccccc2)CC1 (stereo not drawn) | 324 | -0.8% (inactive) | -2.5% (inactive) | 112% | 30.7% (inactive) | 108% | -0.631 (inactive) | 1.1e-05 (inactive) | 0.00506 (inactive) | -8.04% (inactive) | -3.59% (inactive)
Cc1nnc(SCC(=O)N(C(C)C)C(C)C)nc1C | 430 | 7% (inactive) | -8.2% (inactive) | 101% | -106% (inactive) | 115% | -0.599 (inactive) | -3.9e-05 (inactive) | 0.00322 (inactive) | 6.7% (inactive) | 8.25% (inactive)
O=C(CSc1ncc(-c2ccc(F)cc2)[nH]1)N1CCCCC1 | 425 | 0% (inactive) | -11% (inactive) | 78.3% | -25.6% (inactive) | 106% | -0.331 (inactive) | -5.1e-05 (inactive) | 0.00631 (inactive) | -13% (inactive) | -71.4% (inactive)
Cc1ccc2c(C)nc(Nc3nc(CSc4nnnn4-c4ccccc4)cc(=O)[nH]3)nc2c1 | 352 | -3.8% (inactive) | -22.3% (inactive) | 100% | -54.7% (inactive) | 101% | -0.6 (inactive) | -3.4e-05 (inactive) | 0.00691 (inactive) | 8.72% (inactive) | -4.56% (inactive)
Cc1ccc(N2CCN(C(=O)c3ccccc3)CC2)c(C)c1 | 484 | -0.5% (inactive) | 1.9% (inactive) | 100% | -70.1% (inactive) | 106% | -0.413 (inactive) | -6.4e-05 (inactive) | 0.00418 (inactive) | 12% (inactive) | 0.924% (inactive)
CC(=O)Nc1ccc(OC(=O)c2cccs2)cc1 | 716 | 10.2% (inactive) | -5% (inactive) | 107% | 27.9% (inactive) | 94.2% | -0.473 (inactive) | 5.9e-06 (inactive) | 0.00674 (inactive) | 8.66% (inactive) | 20% (inactive)
Cc1ccc2c(c1)N(CC(=O)Nc1ccc3c(c1)OCCO3)C(=O)CO2 | 362 | -4.9% (inactive) | -2.2% (inactive) | 84.3% | -6.2% (inactive) | 104% | -0.293 (inactive) | -5e-05 (inactive) | 0.0057 (inactive) | 38.1% (inactive) | 99.4% (active)
CCOC(=O)/C(C#N)=C(/C)c1ccc(OC)cc1 | 323 | -9.6% (inactive) | -28.9% (inactive) | 120% | -50.1% (inactive) | 120% | -0.515 (inactive) | -4.3e-06 (inactive) | 0.00405 (inactive) | 5.07% (inactive) | -13.7% (inactive)
CC(C)CCNC(=O)C(C)N(Cc1ccc(F)cc1)C(=O)c1ccc(CN2CCCCC2)o1 (stereo not drawn) | 327 | -11.2% (inactive) | 28.1% (active) | 75.3% | 2.1% (inactive) | 106% | -0.284 (inactive) | -6e-05 (inactive) | 0.00436 (inactive) | 7.35% (inactive) | 14% (inactive)
OCCn1c(-c2ccc3c(c2)OCO3)csc1=Nc1ccccc1 | 565 | 0.2% (inactive) | -0.6% (inactive) | 66.3% | -41.5% (inactive) | 112% | -0.59 (inactive) | -2.7e-05 (inactive) | 0.00284 (inactive) | -34% (inactive) | -121% (inactive)
CCOC(=O)Cn1nnnc1C(C(C)C)N(Cc1cc2c(C)cc(C)cc2[nH]c1=O)C1CCCC1 (stereo not drawn) | 666 | -13.4% (inactive) | -17.6% (inactive) | 97.7% | 39.1% (inactive) | 106% | -0.498 (inactive) | 1.1e-05 (inactive) | 0.0076 (inactive) | -15.9% (inactive) | 10.4% (inactive)
Cc1ccc(CSc2nc3c(c(=O)[nH]2)CCC3)cc1 | 423 | 11.5% (inactive) | -3.3% (inactive) | 103% | 4.9% (inactive) | 103% | -0.363 (inactive) | -2.9e-05 (inactive) | 0.00659 (inactive) | -0.266% (inactive) | 8.89% (inactive)
O=C1CN(Cc2ccccc2)C(=NCc2ccco2)S1 | 446 | 3.4% (inactive) | -5.3% (inactive) | 99.8% | 13.6% (inactive) | 97.4% | -0.451 (inactive) | -2.2e-05 (inactive) | 0.00487 (inactive) | 8.96% (inactive) | 30.9% (inactive)
CC(C)(Oc1ccc(Cl)cc1)C(=O)NC1CCSC1=O (stereo not drawn) | 620 | -7.5% (inactive) | -23.8% (inactive) | 112% | -63.4% (inactive) | 103% | -0.502 (inactive) | -2.8e-05 (inactive) | 0.00406 (inactive) | 10.9% (inactive) | 15.9% (inactive)
O=C(Nc1cccnc1)c1cccc(NC(=O)c2ccco2)c1 | 350 | 1.5% (inactive) | -3.4% (inactive) | 104% | 13.4% (inactive) | 115% | -0.446 (inactive) | 6.3e-05 (inactive) | 0.00622 (inactive) | 16.9% (inactive) | 22.4% (inactive)
O=C(O)c1c(Cl)c(Cl)c(Cl)c(Cl)c1C(=O)N1CCOCC1 | 530 | -10.7% (inactive) | -17.6% (inactive) | 112% | 12.7% (inactive) | 112% | -0.618 (inactive) | -3.3e-05 (inactive) | 0.00588 (inactive) | 7.47% (inactive) | 5.92% (inactive)
CN1CCN(C(=O)C2CCN(S(=O)(=O)c3ccc4c(c3)oc(=O)n4C)CC2)CC1 | 554 | -4.7% (inactive) | 8.3% (inactive) | 100% | -22% (inactive) | 116% | -0.59 (inactive) | -2.4e-05 (inactive) | 0.00694 (inactive) | 8.49% (inactive) | 23.9% (inactive)
Cc1noc(C)c1S(=O)(=O)N1CCN(Cc2ccc3c(c2)OCO3)CC1 | 730 | 2.5% (inactive) | 0.3% (inactive) | 106% | -16.7% (inactive) | 117% | -0.542 (inactive) | -2e-05 (inactive) | 0.00533 (inactive) | 4.24% (inactive) | 18.3% (inactive)
COCCn1nnnc1CN(CCCN1CCOCC1)Cc1cc2c(C)ccc(C)c2[nH]c1=O | 612 | -8.8% (inactive) | -0.2% (inactive) | 112% | 19.5% (inactive) | 92.4% | -0.49 (inactive) | 3e-05 (inactive) | 0.00345 (inactive) | -10.5% (inactive) | 15.5% (inactive)
CCOc1cc(C2C(C#N)=C(N)Oc3n[nH]c(CC)c32)ccc1OCCN1CCOCC1 (stereo not drawn) | 421 | 23.4% (active) | 12.6% (inactive) | 108% | -49.3% (inactive) | 101% | -0.506 (inactive) | -3.1e-05 (inactive) | 0.00486 (inactive) | 14.3% (inactive) | 15.9% (inactive)
O=C(C1CCCCC1)N1CCC(c2nc3c(nnn3Cc3c(F)cccc3Cl)c(=O)[nH]2)CC1 | 413 | -4.6% (inactive) | -15.9% (inactive) | 116% | -110% (inactive) | 249% | -0.454 (inactive) | -0.000123 (inactive) | 0.00666 (inactive) | 6.04% (inactive) | 27% (inactive)
Cn1nc(C(=O)N2CCOCC2)c2ccccc2c1=O | 321 | 5.2% (inactive) | 12.2% (inactive) | 109% | -79.4% (inactive) | 130% | -0.43 (inactive) | -3.1e-05 (inactive) | 0.00337 (inactive) | 9.89% (inactive) | 32% (inactive)
COc1ccc(S(=O)(=O)CCC(=O)O)cc1 | 756 | -2.2% (inactive) | 25.4% (inactive) | 126% | -47.5% (inactive) | 107% | -0.603 (inactive) | 1.2e-05 (inactive) | 0.00748 (inactive) | 17% (inactive) | 21.8% (inactive)
Cc1cc(C)nc(NC2=NCC(=O)N2c2ccccc2Br)n1 | 899 | -1.7% (inactive) | -2.1% (inactive) | 92.9% | -29.3% (inactive) | 115% | -0.4 (inactive) | 9.8e-06 (inactive) | 0.00564 (inactive) | 17.3% (inactive) | 40.3% (inactive)
CN1C(=O)C(CC(=O)N2CCN(C(c3ccccc3)c3ccccc3)CC2)N(C)C1=O (stereo not drawn) | 281 | -2.3% (inactive) | 9.8% (inactive) | 97.2% | 20.6% (inactive) | 118% | -0.288 (inactive) | 5.9e-06 (inactive) | 0.00745 (inactive) | 1.7% (inactive) | 22.8% (inactive)
COc1ccc(-n2c(Cc3cccn3C)nnc2SCC(=O)Nc2cccc(C)c2C)cc1 | 816 | 4.6% (inactive) | 4.2% (inactive) | 105% | -26.4% (inactive) | 110% | -0.596 (inactive) | -4.5e-06 (inactive) | 0.00595 (inactive) | 0.797% (inactive) | 27.3% (inactive)
CCn1cc(C(=O)N=c2sc3ccccc3n2C)c(=O)c2ccc(C)nc21 | 450 | 3.7% (inactive) | -5.2% (inactive) | 107% | -27.5% (inactive) | 97.3% | -0.361 (inactive) | -6.4e-05 (inactive) | 0.00595 (inactive) | 6.49% (inactive) | 23% (inactive)
COc1ccc(OC)c(Nc2nc(-c3sc(N)nc3C)cs2)c1 | 715 | -8.6% (inactive) | 11.3% (inactive) | 104% | -77.1% (inactive) | 105% | -0.34 (inactive) | -4.1e-05 (inactive) | 0.00384 (inactive) | -4.79% (inactive) | -10.6% (inactive)
